{"source": "PubChem BioAssay AID485298", "about": "(National Center for Advancing Translational Sciences (NCATS), 2010)", "note": "The campaign covered roughly 320,000 compounds. About 740 (0.23%) were called active. Not shown: some 2% with an inconclusive outcome. Calls come from the whole dose curve; as a rule, active = well fitted activation curve with a large enough effect; inconclusive = small, poorly fitted or top-dose-only effect; inactive = no such curve, though single readings can be large or run the other way. This excerpt belongs to a sample that is enriched for actives."}
{"assay": "qHTS Assay for Small Molecule Inhibitors of Mitochondrial Division or Activators of Mitochondrial Fusion; note: nearly all actives have a fitted effect of over 45% in size; note: potency is the fitted concentration of half-maximal effect; for growth rescue (activation): % of control where 0% means no effect", "conditions": "S. cerevisiae fusion-defective mutant growth rescue, CellTiterGlo 48 h; series mostly up to 46.1 µM; growth rescue (activation): at the top concentration", "text": "NIH Chemical Genomics Center [NCGC] NIH Molecular Libraries Probe Production centers Network [MLPCN] MLPCN Grant: MH081279-01 Assay Submitter (PI): Jodi M. Nunnari NCGC Assay Overview: The budding yeast S. cerevisiae is a powerful system to study mitochondrial fusion. Unlike other organisms, yeast cells without functional mitochondrial DNA (mtDNA) can be propagated and studied as long as they maintain a mitochondrial compartment and are provided with a fermentable carbon source. When mitochondrial fusion is blocked in yeast, mitochondrial tubules rapidly fragment and division continues unopposed. Under conditions where fusion is compromised in mammalian cells, nearly identical changes in mitochondrial structure have been observed. Thus, these findings indicate that steady state mitochondrial structure in cells is a characteristic and specific indicator of fusion activity. Mounting evidence has pointed to a connection between mitochondrial dynamics and apoptosis in mammalian cells. These studies indicate that in mammalian cells mitochondrial dynamics are more integrated into cellular processes than in yeast cells and have evolved not only to distribute the organelle but also to aid in the regulation of cellular homeostasis. Mitochondrial fusion proteins attenuate apoptosis by inhibiting the release of cytochrome c from mitochondria, in part by controlling cristae structures. Thus, small molecules that inhibit mitochondrial […] may promote apoptosis and potentially act as novel chemotherapeutics and stimulation of apoptosis has become an attractive target of anti-cancer therapies. To identify inhibitors of mitochondrial division, we exploit the growth phenotypes of mitochondrial fusion-defective mutants. The temperature sensitive fusion alleles, such as fzo1-1 and mgm1-5, cause mitochondrial membranes to fragment in cells under non-permissive conditions and cells lose mtDNA, and are unable to grow in the presence of non-fermentable carbon source glycerol. Inhibiting mitochondrial division rescues growth. We have developed and optimized a luminescence cell viability assay in 1536 well format for the identification of inhibitors in the yeast mitochondrial fusion-defective assay.\nThe yeast glycerol stocks where kindly supplied by the laboratory of Dr. Jodi Nunnari, University of California, Davis. All yeast glycerol stock solutions were stored in single use aliquots at -80C. The CellTiterGlo luminescence reagent, containing luciferase and luciferin, were purchased from Promega, and the reagents were stored according to manufacturer's instructions. The Buffer components for the YPEG yeast growth medium were purchased from Sigma-Aldrich (St. Louis, MO). YPEG growth medium: 1% (w/v) yeast extract, 2% (w/v) Bacto-peptone, 3% Ethanol, 3% glycerol, 0.4mM Tryptophan, 0.36mM Adenine. qHTS Assay Protocol: 1.#Dispense 2.5 ul yeast growth medium per 1536 well plate. 2.#Transfer 23 nl per well of compound to plate. 3.#Dispense 2.5 ul yeast solution at appropriate seeding density per well. 4.#Incubate for 48 hours at 37C. 5.#Dispense 5 ul of CellTiterGlow solution per well. 6.#Incubate at ambient for 10 minutes. 7.#Read using bio-luminescence protocol on Viewlux."}
{"compound": "c1ccc2c(c1)[I+]c1ccccc1-2", "Potency": "0.291 µM (active)"}
{"compound": "O=C(COc1ccc2ccccc2c1)N1CCN(Cc2ccncc2)CC1", "growth rescue (activation)": "-0.612% (inactive)"}
{"compound": "O=C1NC(=O)C(CCc2ccccn2)(Cc2cccc(Cl)c2Cl)C(=O)N1c1ccc(Br)cc1", "note": "(stereo not given)", "Potency": "11.2 µM (active)"}
{"compound": "Clc1ccc2nc3c(c(-c4ccccc4)c2c1)CNCC3", "growth rescue (activation)": "-2.55% (inactive)"}
{"compound": "Cc1nn(Cc2ccccc2Cl)c(Cl)c1C(=O)OC(C(=O)NC(N)=O)C(C)C", "note": "(stereo not given)", "growth rescue (activation)": "0.455% (inactive)"}
{"compound": "N[C@@H](Cc1c[nH]c2ccccc12)c1nnc(SCc2c(F)cccc2Cl)o1", "growth rescue (activation)": "-0.901% (inactive)"}
{"compound": "C=CCN1CCC23c4c5ccc(O)c4O[C@H]2C(=O)CC[C@@]3(O)C1C5", "note": "(stereo not given in full)", "growth rescue (activation)": "-26.3% (inactive)"}
{"compound": "C=CCN1C(=O)C2(C(C(=O)OCC)=C(N)Oc3c2c(=O)oc2ccccc32)c2ccccc21", "note": "(stereo not given)", "growth rescue (activation)": "16.6% (inactive)"}
{"compound": "CC1=CC(=Cc2sc3ccccc3[n+]2C)C=C(C)O1", "growth rescue (activation)": "0.11% (inactive)"}
{"compound": "CC(=O)NBr", "growth rescue (activation)": "1.86% (inactive)"}
